Measured values: PubChem BioAssay (NCI)
Compounds without any hit were thinned out: in the full panel of roughly 83,000, 20% have a hit.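 Compound tested at a single concentration for 48 hours in 96-well plates; a percent growth value below 10 was scored as active.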 A number with no mark means an inactive call. Active and inactive are the calls of the source.

System: SF-295 CNS
Assay: NCI-60 one-dose screen, 48 h (100 = growth as untreated, 0 = no growth, -100 = all killed)
Conditions: 10 µM unless noted

SMILES | growth
CC(C)(Sc1cc(C(C)(C)C)c(O)c(C(C)(C)C)c1)Sc1cc(C(C)(C)C)c(OC(=O)CCC(=O)O)c(C(C)(C)C)c1 | 42.1%
COc1cc(C=C2C(=O)NC(=S)NC2=O)cc(CN2CCCC2)c1O | 104%
Cc1cc(C)c2c(c1)N(C)c1ncnc(-n3c(C)nc4cc(C)ccc43)c1CC2C (centres undefined) | 9.14% (active)
Brc1ccc(Nc2nc(Nc3cnc4ccccc4c3)c3[nH]cnc3n2)cc1 | 84.7%
COc1cc(C[C@H]2COc3cc(O)cc(O)c3C2=O)ccc1O | 54.5%
CC(=O)c1c(Nc2cccc(F)c2)[nH]c2c(Cl)cc(Cl)c(Cl)c2c1=O | -28.4% (active)
COC12C=C/C(=C(/C(=O)OCc3csc(SC)n3)C(=O)CCCCCCCCC3(OC)C=C/C(=C(/C(=O)OCc4cnc(SC)s4)C(=O)CCCCCCCC1)O3)O2 (centres undefined) | 14.8%
COC12C=C/C(=C(/C(=O)OCCSc3ccnn3C)C(=O)CCCCCCCCC3(OC)C=C/C(=C(/C(=O)OCCSc4ccnn4C)C(=O)CCCCCCCC1)O3)O2 | -3.35% (active)
O=C(/C=C/C12c3ccccc3C(c3ccccc31)C1C(=O)NC(=O)C12)c1ccco1 (centres undefined) | 41.9%
